The source of these data is the supplement of paper PMC9950053.

Where a name gives a salt, the structure may show the parent alone.

In this experiment the test system is Danio rerio larvae (5 dpf). Kind of experiment: combined upward orientation toward moving lines (periods 7-14) minus DMSO control (percentage points); higher = more orientation with moving lines than DMSO larvae. The settings on record: 10 µM; exposure time: 3 h pre-incubation + 3 h imaging. The procedure:
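Wild-type 5 dpf zebrafish larvae (n=48 per drug, 96-well plates, 28.5 °C) were exposed to Tocris FDA-approved library compounds at 10 µM (0.1% DMSO) for 3 h before and 3 h during imaging. Images were taken every 6 s during visual (moving coloured lines) and acoustic stimuli, and larvae were tracked with the DeepLabCut-based Z-LaP Tracker. Each behavioural measure is the treated-group mean minus the DMSO vehicle control mean (n=844), in percentage points. This mapping covers compounds with 4-character plate codes.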
For the compound `CCCCC1=NC2(CCCC2)C(=O)N1Cc1ccc(-c2ccccc2-c2nnn[nH]2)cc1` [Irbesartan], the “combined upward orientation toward moving lines” value was -8.87. Regarding `CC(C)(C#N)c1cc(Cn2cncn2)cc(C(C)(C)C#N)c1` [Anastrozole], the “combined upward orientation toward moving lines” value is -0.152. Take `CCCCCCCCc1ccc(CCC(N)(CO)CO)cc1`: the “combined upward orientation toward moving lines” value is -8.46.

For `CN(C)CC/C=C1/c2ccccc2COc2ccc(CC(=O)O)cc21` [Olopatadine hydrochloride], the “combined upward orientation toward moving lines” value was -3.54. Under `COc1ccc([C@@H]2Sc3ccccc3N(CCN(C)C)C(=O)[C@@H]2OC(C)=O)cc1` [Diltiazem hydrochloride] stands -1.58. The value for `Cc1ccc(N(CC2=NCCN2)c2cccc(O)c2)cc1` [Phentolamine Mesylate] was 4.89. As to `CN(CCOc1ccc(CC2SC(=O)NC2=O)cc1)c1ccccn1` (stereo not given) [Rosiglitazone], the “combined upward orientation toward moving lines” value is -10.5. The value for `Clc1ccccc1C(c1ccccc1)(c1ccccc1)n1ccnc1` [Clotrimazole] was -3.91; that for `CN(CCOc1ccc(NS(C)(=O)=O)cc1)CCc1ccc(NS(C)(=O)=O)cc1` [Dofetilide] was -4.9; that for `O=C1CCc2cc(OCCCCc3nnnn3C3CCCCC3)ccc2N1` [Cilostazol] was -4.64. Consider `CC(C)CN(C[C@@H](O)[C@H](Cc1ccccc1)NC(=O)O[C@H]1CO[C@H]2OCC[C@H]21)S(=O)(=O)c1ccc(N)cc1` [Darunavir], for which the “combined upward orientation toward moving lines” value came out at 0.247. The value for `CC(C)Nc1cccnc1N1CCN(C(=O)c2cc3cc(NS(C)(=O)=O)ccc3[nH]2)CC1` [Delavirdine mesylate] was -7.64; that for `COc1ccc(-c2ccc3cc(C(=O)O)ccc3c2)cc1C12CC3CC(CC(C3)C1)C2` [Adapalene] was -8.09. Turning to `NC(=O)c1ncn([C@@H]2O[C@H](CO)[C@@H](O)[C@H]2O)n1` [Ribavirin], the “combined upward orientation toward moving lines” value is -1.89.

Turning to `Cn1nnc2c(C(N)=O)ncn2c1=O` [Temozolomide], the “combined upward orientation toward moving lines” value was -6.36. With `CCC(=O)O[C@]1(C(=O)SCF)[C@H](C)C[C@H]2[C@@H]3C[C@H](F)C4=CC(=O)C=C[C@]4(C)[C@@]3(F)[C@@H](O)C[C@@]21C` [Fluticasone propionate], the “combined upward orientation toward moving lines” value is -9.35.

On to `COc1ccccc1OCCNCC(O)COc1cccc2[nH]c3ccccc3c12` (stereo not given) [Carvedilol], for which the “combined upward orientation toward moving lines” value is -11.6. Under `OCCN(CCO)c1nc(N2CCCCC2)c2nc(N(CCO)CCO)nc(N3CCCCC3)c2n1` [Dipyridamole] stands -2.19; under `Cn1cnc([N+](=O)[O-])c1Sc1ncnc2[nH]cnc12` [Azathioprine], 0.321; under `COC(=O)C1=C(C)NC(C)=C(C(=O)OC(C)C)C1c1cccc2nonc12` (stereo not given) [Isradipine], -3.59.

As to `CN1CCN(CCCN2c3ccccc3Sc3ccc(Cl)cc32)CC1` [Prochlorperazine dimaleate], the “combined upward orientation toward moving lines” value turned out to be 0.242. The value for `CCCc1nc2c(C)cc(-c3nc4ccccc4n3C)cc2n1Cc1ccc(-c2ccccc2C(=O)O)cc1` [Telmisartan] was -1.92; that for `CCOC(=O)C1=C(C)NC(C)=C(C(=O)OC)C1c1cccc(Cl)c1Cl` (stereo not given) [Felodipine] was -3.05. Consider `CCOc1cc(CC(=O)N[C@@H](CC(C)C)c2ccccc2N2CCCCC2)ccc1C(=O)O` [Repaglinide], for which the “combined upward orientation toward moving lines” value was -4.89. `CC#C[C@]1(O)CC[C@H]2[C@@H]3CCC4=CC(=O)CCC4=C3[C@@H](c3ccc(N(C)C)cc3)C[C@@]21C` [Mifepristone]: the “combined upward orientation toward moving lines” value came out at 2.94. The value for `OCCOCCN1CCN(C2=Nc3ccccc3Sc3ccccc32)CC1` [Quetiapine hemifumarate] was -3.4; that for `C[C@H](Cc1cc2c(c(C(N)=O)c1)N(CCCO)CC2)NCCOc1ccccc1OCC(F)(F)F` [Silodosin] was -4.66. For the compound `CCCN(CCc1cccs1)[C@H]1CCc2c(O)cccc2C1` [Rotigotine hydrochloride], the “combined upward orientation toward moving lines” value was -7.46. The value for `C=CC(=O)N1CCC[C@@H](n2nc(-c3ccc(Oc4ccccc4)cc3)c3c(N)ncnc32)C1` [Ibrutinib] was -3.41; that for `CN1CC[C@@H](NC(=O)Nc2ccc(C#N)cc2)C[C@@H]1c1nc2ccccc2[nH]1` was 4.61. As for `CCCc1nc(C(C)(C)O)c(C(=O)O)n1Cc1ccc(-c2ccccc2-c2nnn[nH]2)cc1` [Olmesartan], the “combined upward orientation toward moving lines” value was -6.03.

As to `CC1=Nc2ccc(Cl)cc2S(=O)(=O)N1` [Diazoxide], the “combined upward orientation toward moving lines” value was -1.53. Take `COc1c(C)c2c(c(O)c1C/C=C(\C)CCC(=O)O)C(=O)OC2` [Mycophenolic acid]: the “combined upward orientation toward moving lines” value is -0.977. Turning to `CC(=O)Oc1ccccc1C(=O)O` [Aspirin], the “combined upward orientation toward moving lines” value is -3.93.

Consider `C[C@]12CCC(=O)C=C1CC[C@@H]1[C@@H]2[C@@H](O)C[C@@]2(C)[C@H]1CC[C@]2(O)C(=O)CO` [Hydrocortisone], for which the “combined upward orientation toward moving lines” value was 0.758. For `CN1CC2c3ccccc3Oc3ccc(Cl)cc3C2C1` (stereo not given) [Asenapine maleate], the “combined upward orientation toward moving lines” value was -7.05. Under `CC(C)C(=O)OCC(=O)[C@@]12O[C@H](C3CCCCC3)O[C@@H]1C[C@H]1[C@@H]3CCC4=CC(=O)C=C[C@]4(C)[C@H]3[C@@H](O)C[C@@]12C` [Ciclesonide] stands -8.95; under `Cc1ccccc1C(=O)Nc1ccc(C(=O)N2CCCC(O)c3cc(Cl)ccc32)c(C)c1` (stereo not given) [Tolvaptan], -0.0581. Under `CC(c1cc2ccccc2s1)N(O)C(N)=O` (stereo not given) [Zileuton] stands -7.03; under `Nc1nc(NC2CC2)c2ncn([C@H]3C=C[C@@H](CO)C3)c2n1` [Abacavir hemisulfate], -1.52.
